# Shown are actives, neighbours in structure and some others; about 19% of the full set was active somewhere.
# Pf growth 96h: Primary qHTS for delayed death inhibitors of the malarial parasite plastid, 96 hour incubation | P. falciparum luciferase reporter growth, 96 h | Potency, µM (doses to about 28.7 µM), most hits filed as inhibitors | 320,000 tested, 6.9% active
#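 Infected RBCs, 2% Hct / 0.05% parasitemia final; luciferase-reporter P. falciparum; cpd 96 h, 37 C, 5% CO2; luciferase detection reagent; luminescence.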
# Marburg entry inh: qHTS for inhibitors of binding or entry into cells for Marburg Virus; Marburg virus pseudotyped entry inhibition, cell reporter; Potency, µM (top dose mostly 37.8 µM), hits mostly inhibitors; 300,000 tested, 1.8% active; calls by dose curve; tested in HEK293 cells
# Lassa entry inh: qHTS for Inhibitors of binding or entry into cells for Lassa Virus. Lassa virus pseudotype entry inhibition, cell reporter. 300,000 tested, 1.2% active. Potency, µM (series often up to 37.9 µM), usual class: inhibitors; calls by dose curve; tested in HEK293 cells; further: nearly all actives have a fitted effect of over 50% in size
# Shiga inhibitor: A qHTS for Small Molecule Inhibitors of Shiga Toxin | Vero cells, Shiga toxin protein synthesis inhibition reporter | inhibition, % at 38.7 µM | 290,000 tested, 9.2% active; in the data active means inhibition mostly above about 28%, no sharp cut-off; inactive means mostly below about 43%
# Pf growth 48h: Primary qHTS for delayed death inhibitors of the malarial parasite plastid, 48 hour incubation; P. falciparum luciferase growth in erythrocytes, 48 h; Potency, µM (doses to about 28.7 µM), actives largely listed as inhibitors; 310,000 tested, 5.9% active
#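 Read-out is firefly luciferase luminescence from an integrated reporter in P. falciparum, so falling signal marks reduced parasite growth. Infected erythrocytes were at 2% hematocrit and 0.1% parasitemia (final) in Albumax-supplemented RPMI 1640.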
# CHX counter: Cycloheximide Counterscreen for Small Molecule Inhibitors of Shiga Toxin. cell reporter, cycloheximide protein synthesis inhibition counterscreen. max response, %. AID 2314, 2010. 300,000 tested, 12% active; in the data active means max response mostly above about 13%, no sharp cut-off; inactive means mostly below about 14%; further: read at 38.3 µM for the half of the compounds with a filed dose
# Hits are given with their value; i = inactive; ? = inconclusive; nt = no result given; [ ] = dose if it differs, or a comment. Unless noted, the call rests on the fitted dose curve; in most records, active means well fitted inhibition curve with a large enough effect; inconclusive means small, poorly fitted or top-dose-only effect, or another doubt; inactive means no such curve, though single readings can be large or run the other way.
SMILES,Pf growth 96h,Marburg entry inh,Lassa entry inh,Shiga inhibitor,Pf growth 48h,CHX counter
CCOC(=O)CNC(=S)n1cnc(N)n1,i,i,i,i,?,i
Cc1ccc(C(c2nnnn2C2CCCCC2)N(C)C2CCCCC2)cc1 (stereo not given),nt,?,i,i,?,i
c1csc(-c2noc(CN3CCc4sccc4C3)n2)c1,i,nt,nt,39,i,34
Fc1ccc(-n2c(-c3ccc4ccccc4n3)n[nH]c2=S)cc1,i,nt,nt,i,i,i
O=C(NCc1ccco1)C(C(=O)c1ccc(F)cc1)n1ccccc1=O (stereo not given),i,i,i,i,i,i
COc1ccc(OC)c(/C=C2/Sc3ccccc3C2=O)c1,i,i,i,i,?,i
COc1cccc(Oc2ccc(C(F)(F)F)cc2NC(=O)C2=COCCO2)c1,7.38µM,nt,nt,i,?,i
Cc1ccccc1-n1c(SCC(=O)N/N=C/c2c(C)nn(-c3ccccc3)c2C)nc2ccccc2c1=O,?,7.3µM,?,i,?,i
C#CC[N+]1(CC#Cc2ccc(C#CC[N+]3(CC#C)CCOCC3)cc2)CCOCC1,?,i,i,i,i,i
Cc1ccc(N2C(N)=C(C#N)C(c3cccnc3)C3=C2CC(C)(C)CC3=O)cc1 (stereo not given),i,?,?,i,?,i
N#CCCN(C(=O)COC(=O)/C=C/c1cccs1)c1ccccc1,nt,i,i,nt,nt,nt
Cc1ccc(Nc2nc(N)c([N+](=O)[O-])c(NCc3ccco3)n2)cc1C,?,?,i,53.9,i,67.5
CC(C)(C)c1ccc(C(=O)n2cnc3ccccc32)cc1,?,nt,nt,64,i,30
O=C(CNc1cc(S(=O)(=O)N2CCCC2)ccc1OCC(F)(F)F)Nc1ccc(SC(F)F)cc1,?,8.2µM,18µM,i,?,21
Cc1ccsc1/C=C(\C#N)C(=O)NCc1ccco1,i,?,i,i,i,i
CCOC(=O)c1c(C)[nH]c(C)c1S(=O)(=O)N1CCCC(C(=O)N2CCN(c3ccccc3)CC2)C1 (stereo not given),nt,nt,i,nt,nt,nt
CSc1nsc(SCC(=O)Nc2nc3ccccc3s2)n1,i,i,i,67,i,30
CCOC(=O)c1noc2nc(C)n(CC(=O)NC(C)CC)c(=O)c12 (stereo not given),nt,nt,i,nt,nt,nt
COc1ccc(O)c(-c2c(-c3ccc(Cl)cc3)n[nH]c2C)c1,nt,i,i,i,?,i
Cc1nc2ccccc2cc1OCc1ccc(Cl)cc1,i,?,i,101,i,54
CCN1CCN(CC(=O)c2c(C)n(C)c3ccc(OC)cc23)CC1,?,i,?,i,i,i
OC(CCN1CC2CCC(CC2)C1)(Cc1ccccc1)c1ccco1 (stereo not given),nt,i,i,nt,nt,nt
O=C(N1CCOCC1)N1c2ccccc2Sc2ccccc21,?,?,?,i,i,i
CCN(Cc1ccncc1)C(=O)c1cc(COc2c(F)cccc2F)on1,10µM,nt,nt,i,i,i
COc1ccc(C(=O)CSc2nccn2C)c(OC)c1,i,nt,nt,57,i,50
SMILES,Pf growth 96h,Marburg entry inh,Lassa entry inh,Shiga inhibitor,Pf growth 48h,CHX counter
Cn1c(-c2ccc3c(c2)OCO3)cnc1NCc1ccccc1Cl,i,i,i,73,i,33
COc1cccc(OCc2nnc(SCC(=O)NCc3ccco3)n2C)c1,i,i,i,i,i,i
N#Cc1nc(-c2ccc(OCc3ccccc3)cc2)oc1NCCCn1ccnc1,i[5.75 µM],?,i,i,2.9µM,i
O=C(Nc1ccc(C(=O)N2CCCC2)cc1)c1ccc2c(c1)OCO2,?,i,i,i,nt,27
O=C(NNS(=O)(=O)c1ccccc1)c1cc2cc3ccccc3nc2s1,i,i,i,54,?,i
Cc1ccc(NC(=O)Cn2c(=O)n(Cc3ccco3)c(=N)c3c4c(sc32)COC(C)(C)C4)cc1,?,i,i,i,?,i
COc1cccc(CN2CCCC(C(=O)N3CCCCC3)C2)c1 (stereo not given),i,nt,nt,i,i,i
CS(=O)(=O)N1CCc2cc(-c3csc(NC(=O)C(c4ccccc4)c4ccccc4)n3)ccc21,nt,i,i,i,13µM,i
Cc1cc(C)cc(OCC(=O)NNC(=O)c2cc(C)[nH]n2)c1,?,i,i,i,i,i
CC1=NN(c2ccccc2)C(=O)C1c1ccccc1 (stereo not given),?,?,?,i,i,i
CN(C)S(=O)(=O)c1cccc(NC(=O)c2cc(-c3cccs3)nn2-c2cccc(Cl)c2)c1,14.7µM,?,?,i,?,i
COc1cccc(/C=C/C(=O)c2ccc[nH]2)c1,i,i,?,91,nt,55
O=C(/C=C/c1c(F)cccc1Cl)Nc1nc2ccccc2[nH]1,i,i,?,80.7,i,36.0
C=CCN=C(NC#N)SCC(=O)c1cccc(OC)c1,i,i,i,63.0,i,60.8
COc1ccccc1NCC(=O)N/N=C/c1c(O)ccc2ccccc12,i,nt,nt,i,?,i
CCOC(=O)C1(CCc2ccccc2)CCN(C(=O)CN2CCOC2=O)CC1,1.7µM,?,i,i,i,21
N=c1c(S(=O)(=O)c2ccccc2)cc2c(=O)n3ccccc3nc2n1Cc1cccnc1,?,i,i,nt,?,nt
CCN(CC)S(=O)(=O)c1cc(NC(=O)C(C)N2CC=C(c3ccccc3)CC2)ccc1C (stereo not given),?,?,16µM,i,?,i
CCn1c(SCCOc2ccc(Cl)cc2)nnc1-c1cccs1,9.3µM,i,i,i,?,i
COc1ccc(CCNC(=O)c2ccccc2NC(=O)c2ccco2)cc1OC,nt,?,i,i,?,i
O=C(CSCc1ccc(Br)cc1)N1CCCC1,?,nt,nt,i,i,25.0
CCOC(=O)c1cnn(CCOC(=O)Cc2cccs2)c1NC(=O)Cc1cccs1,9.28µM,i,i,i,i,i
O=c1cc(-c2ccccc2)c2cc(Cl)c3c(c2o1)CN(Cc1ccccc1)CO3,nt,i,i,nt,nt,nt
COCCOC(=O)c1c(NC(=O)CN2CCc3ccccc32)sc(C(N)=O)c1C,?,nt,nt,i,?,i
O=C(Nc1ccc(Cl)cc1C(=O)Nc1ccccn1)c1ccco1,i,i,?,i,i,i
Cc1cc(S(=O)(=O)N2CCN(c3ccccc3F)CC2)ccc1-n1cnnn1,11.7µM,?,i,i,i,i
Cc1cc(C)n(-c2ccc(Cl)c(C(=O)Nc3ccc(-c4nnc5n4CCCCC5)cc3)n2)n1,8.3µM,i,i,i,?,i
COc1ccccc1CNC(=O)COc1cc2c(c3oc(=O)cc(C)c13)CCC(C)(C)O2,3.7µM,nt,nt,i,?,i
CCc1nnc(NC(=O)Cc2c[nH]c3ccccc23)s1,i,nt,nt,i,i,i
